CaV13 FRET inh: Primary screen for inhibitors of IQ motif and Ca2+-dependent inactivation inhibitor domain binding in CACNA1D, Förster resonance energy transfer in living cells, …. HEK cells, CFP/YFP FRET ICDI-IQ, plate reader, 10 min; percent FRET-ratio fall versus neutral wells. inhibition, % at 12.3 µM. actives 0.098% (n = 340,000). AID 743397;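 active means mean replicate inhibition of at least 30% and at least 1% of replicates passing that level; inconclusive means only one of the two criteria is met; inactive means neither criterion is met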;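 further: 0% = median of the neutral control wells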
ERAP1 HTS inh: blocks human ERAP1 aminopeptidase activity; actives 0.15% (n = 340,000); inhibition, % at 10.7 µM; Q9NZ08; recombinant ERAP1, Leu-AMC fluorescence, 60 min;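 active means mean replicate inhibition of at least 30%, or all replicates individually reaching that 30% level; inactive means mean below 30% and not every replicate reaching it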;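 further: 0% = neutral control wells and 100% = L-leucinethiol positive control wells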
Target sequence (Q9NZ08 whole entry, looked up): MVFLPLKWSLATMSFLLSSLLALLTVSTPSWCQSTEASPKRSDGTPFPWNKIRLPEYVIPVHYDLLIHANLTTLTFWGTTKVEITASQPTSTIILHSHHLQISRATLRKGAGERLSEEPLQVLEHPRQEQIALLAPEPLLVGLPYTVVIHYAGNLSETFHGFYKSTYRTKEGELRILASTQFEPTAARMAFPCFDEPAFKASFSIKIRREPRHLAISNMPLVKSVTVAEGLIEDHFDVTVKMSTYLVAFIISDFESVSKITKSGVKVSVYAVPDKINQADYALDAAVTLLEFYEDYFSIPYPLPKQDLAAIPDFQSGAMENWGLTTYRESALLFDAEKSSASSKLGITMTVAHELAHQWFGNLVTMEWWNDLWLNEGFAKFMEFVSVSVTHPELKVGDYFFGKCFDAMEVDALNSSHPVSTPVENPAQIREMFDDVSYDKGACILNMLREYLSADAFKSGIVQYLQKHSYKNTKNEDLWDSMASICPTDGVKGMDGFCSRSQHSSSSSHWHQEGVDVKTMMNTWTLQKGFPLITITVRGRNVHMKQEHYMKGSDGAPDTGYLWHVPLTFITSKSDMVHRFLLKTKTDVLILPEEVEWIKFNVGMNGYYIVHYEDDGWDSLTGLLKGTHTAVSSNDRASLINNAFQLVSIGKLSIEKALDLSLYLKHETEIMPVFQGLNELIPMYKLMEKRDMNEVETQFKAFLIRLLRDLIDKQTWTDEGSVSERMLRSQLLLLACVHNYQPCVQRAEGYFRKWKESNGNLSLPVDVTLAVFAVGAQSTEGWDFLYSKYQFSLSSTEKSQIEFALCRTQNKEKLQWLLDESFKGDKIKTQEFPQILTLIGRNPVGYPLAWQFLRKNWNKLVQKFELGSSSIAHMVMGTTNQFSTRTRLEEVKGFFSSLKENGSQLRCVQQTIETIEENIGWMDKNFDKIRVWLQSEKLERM
Ecoli rRNA inh: inhibitors of bacterial rRNA selective over humanized ribosomes. E. coli WT GFP vs humanized-ribosome RFP mutants, fluorescence, 24 h; hits give low values; DMSO median 0, no signal -100. GFP signal change (wild-type ribosome), % (no concentration beside the values). actives 1.6% (n = 350,000);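 active means significant combined selectivity score with lowered wild-type GFP, culture density cut under 30%, mutant RFP and density less affected; inactive means any of these conditions unmet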
PGC1a acetyl inh: lowers PGC1a acetylation signal in U2OS cells | AlphaScreen anti-acetyl-lysine; with virally co-expressed GCN5 acetyltransferase | inhibition, % at 15.6 µM | actives 0.17% (n = 350,000);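 active means every replicate shows inhibition of at least 40%; inconclusive means mean inhibition at least 40% but some replicate below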;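 further: 0% = neutral control wells and 100% = positive control wells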
GSIS activator: GLuc luminescence reporter in INS-1E cells, primary screen for activators of glucose-dependent secretion of insulin | INS-1E GLuc reporter insulin secretion, 2-3 h | actives 0.61% (n = 370,000) | activation, % at 16.6 µM;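 active means lowest replicate activation of at least 40%, so every replicate reaches that level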;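 further: 0% = median of neutral control wells and 100% = median of IBMX positive control wells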
DENV2 CPE rescue: protects cells from dengue virus 2 cytopathic effect. AID 651640. actives 1.7% (n = 350,000). DENV2-infected cells, cytopathic effect rescue, plate reader. CPE inhibition, % at 9.99 µM; in the data active means CPE inhibition above about 20%, passing the limit was not always enough; inconclusive means no clear call, values can overlap the other calls; tested in BHK-21 cells;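 further: 0% = median of neutral control wells and 100% = median of positive control wells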
The depositor's hits bear a star; ? = inconclusive; nt = no result shown. In the library only some 3.2% were active in any assay of this set; here they are far more common.

SMILES	CaV13 FRET inh	ERAP1 HTS inh	Ecoli rRNA inh	PGC1a acetyl inh	GSIS activator	DENV2 CPE rescue
O=C(O)c1cc(N2N=C(C(F)(F)F)/C(=C/C=C/c3ccco3)C2=O)ccc1Cl	-7	33*	13	-11	-15	nt
O=C(Cn1cnc2ccccc21)c1ccc(Br)cc1	-12	0	-28*	2	7	nt
Cc1ccc(-n2nc3ccc(NC(=O)c4ccco4)cc3n2)cc1	-5	nt	nt	-2	65*	nt
CCn1c(SCc2cccc(F)c2)nc2c(c1=O)SCC2	-1	-1	-35*	-15	5	2
O=C(CSc1cccc2cccnc12)N/N=C/c1ccc(O)cc1	-2	-1	-14*	1	45	8
CN1C(=O)c2cc(NC(=O)Nc3ccccc3)ccc2OC[C@@H]2O[C@@H](CC(=O)O)CC[C@@H]21	nt	nt	-1	nt	1	57*
Cc1noc(C)c1NC(=O)Nc1ccc2c(c1)C(=O)N([C@@H](C)CO)C[C@H](C)[C@@H](CN(C)CC1CCCCC1)O2	nt	nt	4	3	24	nt
COCC(=O)N1[C@H](C#N)[C@H](c2ccccc2-c2ccccc2)[C@@H]1CO	nt	-1	4	-1	4	1
CC(=O)C12OC1CC1C3CCC4=CC(=O)CCC4(C)C3CCC12C (stereo not drawn)	10	-8	-23*	nt	-5	-5
O=C(c1ccc(N2CCCCC2)c([N+](=O)[O-])c1)N1CCN(S(=O)(=O)c2ccccc2)CC1	-7	2	-16	nt	-13	-1
COC(=O)C[C@H]1CC[C@@H]2[C@H](COc3ccc(NC(=O)c4cccc(OC)c4)cc3C(=O)N2C)O1	nt	3	-3	0	-4	-7
C[C@@H]1CN([C@H](C)CO)S(=O)(=O)c2ccc(C#CCN(C)C)cc2O[C@H]1CN(C)C(=O)C1CC1	nt	nt	5	-8	9	nt
COc1ccc(-c2cc3ccccc3oc2=O)cc1NC(=S)NC(=O)c1ccc2c(c1)OCCO2	-4	nt	nt	4	94*	nt
COc1ccc(S(=O)(=O)Nc2ccc3c(c2)C(=O)N([C@@H](C)CO)C[C@H](C)[C@@H](CN(C)C(=O)Cc2ccccc2)OCCCC[C@H](C)O3)cc1	nt	-2	-2	-2	-33	68*
COc1cccc(C2(c3cccc(OC)c3)CC2C(=O)Nc2ccccc2Cl)c1 (stereo not drawn)	-4	-1	-13	nt	-16	7
COc1ccc(S(=O)(=O)N(C)C[C@@H]2Oc3ccc(NC(=O)CCCCCC(=O)Nc4ccccc4N)cc3C(=O)N([C@@H](C)CO)C[C@@H]2C)cc1	nt	0	-3	2	7	36*
COC(=O)C1=CN(Cc2ccc(OC)c(OC)c2)C=C(C(=O)OC)C1c1cccc(F)c1	79*	-3	-4	-10	13	-2
C/C=C/c1ccc([C@@H]2[C@H](C#N)N(C(=O)NC3CCCCC3)[C@H]2CO)cc1	nt	7	5	-16	-15	77*
C/C=C/c1cnc2c(c1)C(=O)N([C@H](C)CO)C[C@H](C)[C@H](CN(C)C(=O)C1CCCCC1)O2	nt	0	1	0	-4	-5
CC(=O)N1C[C@H]2CON(C)[C@H]2C[C@H]1c1ccc(-c2ccccc2)cc1	-6	6	-2	2	1	0
C[C@@H]1CN([C@H](C)CO)C(=O)c2cccc(NC(=O)Nc3ccc(C(F)(F)F)cc3)c2O[C@@H]1CN(C)C(=O)Nc1ccc(C(F)(F)F)cc1	nt	-1	-2	3	-18	50*
COc1ccc(-c2cc(C(=O)OCC(=O)NC3CC3)c3ccccc3n2)cc1	-5	2	-18	-2	44	-2
COc1ccc(-c2nc(C)ncc2-c2ccccc2)c(O)c1	-2	0	-28*	-5	5	-3
O=C(Cc1cccc([N+](=O)[O-])c1)Nc1ccc(C(=O)N2CCCCC2)cc1	-3	0	-3	nt	-11	81*
CN(C)C(CNC(=O)c1ccco1)c1cccs1 (stereo not drawn)	-5	-1	7	nt	2	?
SMILES	CaV13 FRET inh	ERAP1 HTS inh	Ecoli rRNA inh	PGC1a acetyl inh	GSIS activator	DENV2 CPE rescue
Cc1cc(=O)oc2cc(OCCSCCN3CCCC3)ccc12	2	1	7	16	-12	37*
Cc1cc(C)cc(NC(=O)c2cccc3c2C(=O)N(C2CCCCC2)C3)c1	nt	nt	nt	18	nt	nt
COc1ccccc1C#Cc1ccc([C@@H]2[C@@H](C#N)N(C(=O)C3CC3)[C@H]2CO)cc1	nt	0	1	-3	10	-3
CC(C)NC(=O)N1CC2(C1)[C@H](c1ccccc1)[C@@H](CO)N2C(=O)c1ccccn1	nt	nt	3	5	12	33*
O=C(C[C@H]1CC[C@H](NC(=O)Nc2ccccc2)[C@H](CO)O1)NCc1cccc(F)c1	nt	1	-1	4	3	-4
O=C(NC(=S)Nc1cccc2ncccc12)c1ccco1	1	-6	17	nt	2	0
C[C@H](CO)N1C[C@H](C)[C@H](CN(C)C(=O)c2ccccc2)Oc2cc(C#CC3(O)CCCC3)ccc2S1(=O)=O	nt	2	-2	-3	-4	16
CCCc1c(-c2cccc(F)c2)ncn1CCc1ccccc1OC	-10	-1	-61	nt	-4	-3
COc1ccccc1NC(=O)N1CC(=O)N2[C@H](CO)[C@@H](c3ccc(C#CC4CC4)cc3)[C@H]2C1	nt	nt	-3	18	-2	0
O=C(CC1CC1)N1CC2(C1)[C@@H](c1ccccc1)[C@@H](CO)N2CC1CCOCC1	nt	1	1	2	0	2
CC(C)(C)/C(COc1ccccc1[N+](=O)[O-])=N/O	-4	2	-17*	nt	0	-1
CCN(C[C@H]1[C@@H](c2ccccc2)[C@@H](CO)N1CC1CC1)C(=O)c1ccccc1F	nt	0	-1	nt	10	9
COc1ccc(CNC(=O)CN(C)CC(=O)Nc2ccccc2Br)cc1	-4	-3	-5	5	-7	8
O=C(NCC[C@@H]1CC[C@H](NS(=O)(=O)c2ccccc2)[C@H](CO)O1)c1ccccc1F	nt	6	-2	11	3	-10
CC(CNC(=O)Cn1ccc(NC(=O)OCc2ccccc2)nc1=O)c1ccccc1 (stereo not drawn)	-5	2	2	nt	-2	36*
CCOC(=O)[C@@H]1[C@H]2COc3ccccc3[C@H]2N2C(=O)N(c3ccc(F)cc3)C(=O)[C@]12C	-5	2	0	-4	nt	nt
CCC(C)[C@H]1COCCS(=O)(=O)N1Cc1ccc(Br)cc1 (stereo partly drawn)	-10	-4	-56	-10	-36	100*
C[C@@H]1CN([C@H](C)CO)C(=O)c2cccc(NC(=O)Nc3ccc4c(c3)OCO4)c2O[C@@H]1CN(C)Cc1ccc(C(=O)Nc2ccccc2N)cc1	nt	1	-4	-2	9	-1
CC(C)NC(=O)Nc1ccc2c(c1)C(=O)N([C@@H](C)CO)C[C@@H](C)[C@H](CN(C)Cc1ccc(Oc3ccccc3)cc1)O2	nt	2	-1	0	-22	3
